Source: PubChem BioAssay
The source made the active and inactive calls.

Legend:
[1] = tested on: PRMT1 (protein arginine N-methyltransferase 1); assay: PRMT1 binders on small-molecule microarrays, primary screen, biochemical, small-molecule microarray, 635 nm fluorescence (AID 1088); settings: small-molecule microarray binding, higher = more signal;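 also: binding of Prmt1 protein to compounds spotted on small-molecule microarray slides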
[2] = yeast growth modulation, basal conditions, primary screen, YJM789 clinical isolate, OD600, 24 h (AID 1089);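 also: growth of clinical yeast isolate S. cerevisiae YJM 789 seeded 1000 cells per well; test concentration not given here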; settings: S. cerevisiae YJM789 growth, higher = more signal, called active from +8 up or from −8 down
[3] = fission yeast growth modulation, primary screen, strain 972, OD600, 24 h, no modulator (AID 1090);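 also: basal condition with compound alone and no growth modifier present; test concentration not given here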; settings: S. pombe 972 growth, higher = more signal, called active from +8 up or from −8 down
[4] = S. cerevisiae growth modulation with rapamycin, primary screen, strain BY4716, OD600, 96 h (AID 1091); settings: higher = more signal, called active from +8 up or from −8 down; also: test concentration not given here
[5] = target: Torsin-1A-interacting protein 2 (Homo sapiens) (UniProt Q8NFQ8); assay: LULL1 binders on small-molecule microarray, primary screen, cell lysate, human LULL1 lysate, 635/667 nm fluorescence (AID 1092); settings: hLULL1 lysate binding, 635 nm fluorescence, higher = more signal;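 also: probe is lysate of COS7 cells overexpressing human LULL1; score merges per-feature 667 nm fluorescence with signal-to-noise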
Torsin-1A-interacting protein 2 (Homo sapiens), sequence (Q8NFQ8 whole entry, looked up): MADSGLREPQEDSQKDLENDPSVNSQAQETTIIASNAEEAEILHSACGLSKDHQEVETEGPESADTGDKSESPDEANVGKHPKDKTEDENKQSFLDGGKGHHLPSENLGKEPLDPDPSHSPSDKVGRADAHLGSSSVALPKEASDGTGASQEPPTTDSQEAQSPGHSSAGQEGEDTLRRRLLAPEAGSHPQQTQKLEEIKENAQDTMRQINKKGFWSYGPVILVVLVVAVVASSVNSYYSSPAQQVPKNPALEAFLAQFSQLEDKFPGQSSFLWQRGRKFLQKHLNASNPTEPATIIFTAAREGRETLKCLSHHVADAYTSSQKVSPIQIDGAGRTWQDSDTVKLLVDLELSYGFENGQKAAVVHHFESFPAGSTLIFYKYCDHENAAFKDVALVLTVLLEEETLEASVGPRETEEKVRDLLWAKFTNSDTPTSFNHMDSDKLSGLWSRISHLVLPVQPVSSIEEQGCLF

[6] = E. coli growth modulation, two-sided OD650, primary screen, E. coli filamentation project, strain DRC41, 24 h (AID 1093); settings: OD650, 24 h, higher = more signal, called active from +8 up or from −8 down;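 also: MC1000 strain lacking acrAB efflux and sulA so SOS filamentation is blocked; test concentration not given here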
[7] = small-molecule microarray binders of probe aLefty2, primary screen, biochemical, biotinylated probe, 635/667 nm fluorescence (AID 1094); settings: higher = more signal;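 also: score merges spot fluorescence near 667 nm with spot signal-to-noise ratio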
[8] = tested on: Noggin (protein binding on small-molecule microarray); assay: Noggin binders on small-molecule microarray, primary screen, biochemical, 635/667 nm fluorescence (AID 1095); settings: 635 nm fluorescence, higher = more signal;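 also: score merges 667 nm feature fluorescence with signal to noise over triplicate slides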
[9] = target: Neurogenic locus notch homolog protein 3 (Homo sapiens) (UniProt Q9UM47); assay: NOTCH3 binders on small-molecule microarray, primary screen, biochemical, 635/667 nm fluorescence (AID 1096); settings: NOTCH3 binding, 635 nm fluorescence, higher = more signal
Neurogenic locus notch homolog protein 3 (Homo sapiens), sequence (Q9UM47 whole entry, looked up): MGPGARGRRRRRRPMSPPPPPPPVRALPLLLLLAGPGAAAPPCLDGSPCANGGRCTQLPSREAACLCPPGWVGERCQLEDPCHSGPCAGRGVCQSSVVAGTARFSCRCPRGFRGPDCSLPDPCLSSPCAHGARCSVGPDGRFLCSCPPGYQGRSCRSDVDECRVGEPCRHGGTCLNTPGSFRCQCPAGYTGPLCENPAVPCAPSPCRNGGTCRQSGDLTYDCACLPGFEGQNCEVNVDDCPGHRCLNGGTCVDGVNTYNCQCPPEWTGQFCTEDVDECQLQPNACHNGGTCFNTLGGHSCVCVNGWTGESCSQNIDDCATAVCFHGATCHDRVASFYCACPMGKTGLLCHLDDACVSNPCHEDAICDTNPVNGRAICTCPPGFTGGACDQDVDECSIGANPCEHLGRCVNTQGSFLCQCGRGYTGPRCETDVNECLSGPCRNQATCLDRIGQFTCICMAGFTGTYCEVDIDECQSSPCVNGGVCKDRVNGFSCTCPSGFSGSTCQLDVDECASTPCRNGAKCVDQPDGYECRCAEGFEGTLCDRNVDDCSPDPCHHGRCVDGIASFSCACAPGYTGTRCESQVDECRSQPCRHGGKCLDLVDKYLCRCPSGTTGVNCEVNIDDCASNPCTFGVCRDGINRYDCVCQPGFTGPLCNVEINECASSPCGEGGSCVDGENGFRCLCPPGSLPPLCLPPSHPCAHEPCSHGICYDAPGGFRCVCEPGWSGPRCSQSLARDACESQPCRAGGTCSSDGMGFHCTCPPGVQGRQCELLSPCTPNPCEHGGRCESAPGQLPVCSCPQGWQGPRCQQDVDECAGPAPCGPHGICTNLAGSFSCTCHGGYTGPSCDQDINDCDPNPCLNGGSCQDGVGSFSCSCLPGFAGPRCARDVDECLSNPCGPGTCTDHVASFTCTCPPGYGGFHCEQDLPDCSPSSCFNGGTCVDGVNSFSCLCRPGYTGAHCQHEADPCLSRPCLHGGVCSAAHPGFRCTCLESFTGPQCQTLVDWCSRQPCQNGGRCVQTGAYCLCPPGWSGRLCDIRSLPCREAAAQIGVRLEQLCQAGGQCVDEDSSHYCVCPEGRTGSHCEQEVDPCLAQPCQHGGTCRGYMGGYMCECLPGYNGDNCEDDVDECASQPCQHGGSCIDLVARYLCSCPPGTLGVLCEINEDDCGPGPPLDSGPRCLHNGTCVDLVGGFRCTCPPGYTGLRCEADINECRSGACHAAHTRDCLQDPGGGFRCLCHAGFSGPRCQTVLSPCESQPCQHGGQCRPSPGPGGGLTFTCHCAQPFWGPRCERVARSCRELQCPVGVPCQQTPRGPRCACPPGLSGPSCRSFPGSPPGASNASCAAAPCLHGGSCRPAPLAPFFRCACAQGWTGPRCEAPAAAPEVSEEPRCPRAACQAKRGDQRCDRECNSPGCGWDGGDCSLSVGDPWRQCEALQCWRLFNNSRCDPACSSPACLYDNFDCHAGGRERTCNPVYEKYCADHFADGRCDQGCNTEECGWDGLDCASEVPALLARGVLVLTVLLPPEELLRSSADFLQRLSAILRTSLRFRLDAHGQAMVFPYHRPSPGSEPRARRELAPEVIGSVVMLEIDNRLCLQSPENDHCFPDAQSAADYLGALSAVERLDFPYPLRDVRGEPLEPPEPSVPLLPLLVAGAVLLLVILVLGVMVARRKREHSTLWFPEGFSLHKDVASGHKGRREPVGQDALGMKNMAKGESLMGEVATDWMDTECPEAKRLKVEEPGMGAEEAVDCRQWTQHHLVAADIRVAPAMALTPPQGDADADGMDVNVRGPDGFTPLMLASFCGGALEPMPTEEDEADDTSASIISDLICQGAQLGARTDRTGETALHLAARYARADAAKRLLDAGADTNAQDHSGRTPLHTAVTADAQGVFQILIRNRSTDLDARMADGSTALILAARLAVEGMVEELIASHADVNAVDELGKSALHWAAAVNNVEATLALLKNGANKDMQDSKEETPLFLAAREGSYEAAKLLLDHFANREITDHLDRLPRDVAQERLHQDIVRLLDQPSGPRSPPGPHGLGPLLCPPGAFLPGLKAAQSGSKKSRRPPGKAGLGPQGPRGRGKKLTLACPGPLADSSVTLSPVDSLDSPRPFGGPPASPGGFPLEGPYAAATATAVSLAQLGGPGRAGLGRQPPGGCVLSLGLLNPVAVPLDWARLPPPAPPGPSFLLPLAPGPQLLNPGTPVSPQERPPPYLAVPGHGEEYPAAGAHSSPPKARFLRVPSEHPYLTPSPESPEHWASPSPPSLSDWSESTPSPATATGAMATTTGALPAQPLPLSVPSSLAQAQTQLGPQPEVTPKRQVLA

[10] = small-molecule microarray binders of probe aEGFR, primary screen, biochemical, biotinylated probe, 635/667 nm fluorescence (AID 1097); settings: higher = more signal;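 also: probe is a biotinylated anti-EGFR antibody binding compounds printed on slides; score combines fluorescence near 667 nm and signal to noise of each spot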
[11] = tested on: Plasmodium falciparum Sir2 (PF13_0152, Sir2A); assay: pfSir2 binders on small-molecule microarrays, primary screen, biochemical, small-molecule microarray, 635 nm fluorescence (AID 1098); settings: small-molecule microarray binding, fluorescence 635 nm; higher = more signal;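 also: score merges spot fluorescence intensity with its signal-to-noise ratio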
[12] = small-molecule microarray binders of probe aDKK1, primary screen, biochemical, biotinylated probe, 635/667 nm fluorescence (AID 1099); settings: higher = more signal;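 also: score merges 667nm spot fluorescence with signal to noise across triplicate slides; reference of the scale not given here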
[13] = small-molecule microarray binders of probe aCHRDL2, primary screen, biochemical, biotinylated probe, 635/667 nm fluorescence (AID 1100); settings: higher = more signal
[14] = splicing luciferase reporter signal modulators, primary screen, spliceosome inhibition project, cell-based, HEK293, splice +/- reporter (AID 1101); settings: luminescence, 24 h, higher = more signal, called active from +8 up or from −8 down;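 also: HEK293 cells carrying a splicing-competent luciferase reporter gene; test concentration not given here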
[15] = target: Fibroblast growth factor 10 (Homo sapiens) (UniProt O15520); assay: FGF10 binders on small-molecule microarrays, primary screen, biochemical, small-molecule microarray, 635 nm fluorescence (AID 1102); settings: FGF10 binding, fluorescence 635 nm, higher = more signal
Fibroblast growth factor 10 (Homo sapiens), sequence (O15520 whole entry, looked up): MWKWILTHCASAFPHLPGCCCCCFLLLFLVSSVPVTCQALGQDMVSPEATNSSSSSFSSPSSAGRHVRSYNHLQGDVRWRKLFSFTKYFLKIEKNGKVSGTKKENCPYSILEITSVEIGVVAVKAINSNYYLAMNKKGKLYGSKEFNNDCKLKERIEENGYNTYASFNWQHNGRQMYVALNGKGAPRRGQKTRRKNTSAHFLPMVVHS

[16] = tested on: glycogen synthase kinase-3 (GSK3A per assay name; protocol says GSK3B); assay: GSK3 binders on small-molecule microarrays, primary screen, biochemical, small-molecule microarray, 635 nm fluorescence, GSK3A (AID 1103); settings: small-molecule microarray binding, fluorescence 635 nm; higher = more signal; also: the record names both GSK3A and GSK3B
[17] = target: Epidermal growth factor receptor (Homo sapiens) (UniProt P00533); assay: EGFR binders on small-molecule microarrays, primary screen, biochemical, small-molecule microarray, 635 nm fluorescence (AID 1104); settings: EGFR binding, higher = more signal;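 also: score merges 667 nm emission intensity with spot signal to noise over triplicate slides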
Epidermal growth factor receptor (Homo sapiens), sequence (P00533 whole entry, looked up): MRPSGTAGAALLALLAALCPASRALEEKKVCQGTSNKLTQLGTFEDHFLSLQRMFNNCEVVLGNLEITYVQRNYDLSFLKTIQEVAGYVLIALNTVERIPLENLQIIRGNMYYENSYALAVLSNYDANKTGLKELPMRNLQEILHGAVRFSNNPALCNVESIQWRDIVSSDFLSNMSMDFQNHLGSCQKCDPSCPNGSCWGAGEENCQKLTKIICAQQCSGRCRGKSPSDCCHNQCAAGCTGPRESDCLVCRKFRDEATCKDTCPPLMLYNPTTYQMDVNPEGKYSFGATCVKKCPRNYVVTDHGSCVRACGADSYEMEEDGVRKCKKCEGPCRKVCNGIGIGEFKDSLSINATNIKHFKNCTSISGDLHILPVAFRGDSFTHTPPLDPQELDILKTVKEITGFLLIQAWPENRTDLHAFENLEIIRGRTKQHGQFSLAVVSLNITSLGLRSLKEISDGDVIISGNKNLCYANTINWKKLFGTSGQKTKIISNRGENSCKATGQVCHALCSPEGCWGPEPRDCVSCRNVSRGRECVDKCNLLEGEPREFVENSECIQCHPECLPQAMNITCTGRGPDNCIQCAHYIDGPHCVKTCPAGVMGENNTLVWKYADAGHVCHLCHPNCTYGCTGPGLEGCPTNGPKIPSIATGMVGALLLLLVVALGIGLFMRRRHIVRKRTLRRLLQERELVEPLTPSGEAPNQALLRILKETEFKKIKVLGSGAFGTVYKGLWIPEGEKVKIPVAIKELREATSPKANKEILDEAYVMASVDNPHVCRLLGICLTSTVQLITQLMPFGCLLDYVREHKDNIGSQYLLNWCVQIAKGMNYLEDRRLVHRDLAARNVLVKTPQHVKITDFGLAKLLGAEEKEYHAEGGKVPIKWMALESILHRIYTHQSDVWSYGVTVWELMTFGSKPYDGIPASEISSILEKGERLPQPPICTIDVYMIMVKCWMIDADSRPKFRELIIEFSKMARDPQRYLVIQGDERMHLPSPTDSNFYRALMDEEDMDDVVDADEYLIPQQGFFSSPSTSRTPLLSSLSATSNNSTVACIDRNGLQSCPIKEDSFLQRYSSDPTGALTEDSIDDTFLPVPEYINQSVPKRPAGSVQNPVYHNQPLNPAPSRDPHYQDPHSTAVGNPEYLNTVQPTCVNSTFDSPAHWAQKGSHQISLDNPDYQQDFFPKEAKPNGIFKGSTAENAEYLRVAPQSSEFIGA

[18] = target: Follistatin-related protein 3 (Homo sapiens) (UniProt O95633); assay: FSTL3 binders on small-molecule microarrays, primary screen, biochemical, small-molecule microarray, 635 nm fluorescence (AID 1105); settings: FSTL3 binding, higher = more signal;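 also: score merges emission near 667 nm and signal to noise per printed spot across three slides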
Follistatin-related protein 3 (Homo sapiens), sequence (O95633 whole entry, looked up): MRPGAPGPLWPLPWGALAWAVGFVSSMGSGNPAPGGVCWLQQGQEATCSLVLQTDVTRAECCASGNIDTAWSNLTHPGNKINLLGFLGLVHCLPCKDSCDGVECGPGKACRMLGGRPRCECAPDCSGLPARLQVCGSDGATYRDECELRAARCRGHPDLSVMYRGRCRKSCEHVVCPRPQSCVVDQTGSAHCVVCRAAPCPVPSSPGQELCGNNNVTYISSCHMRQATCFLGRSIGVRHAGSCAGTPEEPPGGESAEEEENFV

[19] = target: Dickkopf-related protein 1 (Homo sapiens) (UniProt O94907); assay: DKK1 binders on small-molecule microarrays, primary screen, biochemical, small-molecule microarray, 635 nm fluorescence scan (AID 1106); settings: DKK1 binding, higher = more signal;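 also: score merges emission near 667 nm with signal to noise over three replicate slides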
Dickkopf-related protein 1 (Homo sapiens), sequence (O94907 whole entry, looked up): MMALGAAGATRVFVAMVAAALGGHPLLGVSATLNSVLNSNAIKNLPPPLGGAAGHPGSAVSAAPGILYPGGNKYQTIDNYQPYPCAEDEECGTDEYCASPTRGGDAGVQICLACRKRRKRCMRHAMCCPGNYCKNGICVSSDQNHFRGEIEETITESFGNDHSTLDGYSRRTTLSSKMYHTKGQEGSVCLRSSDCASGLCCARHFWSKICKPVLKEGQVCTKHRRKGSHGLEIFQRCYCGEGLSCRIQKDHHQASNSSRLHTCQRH

[20] = tested on: Inhibin beta A chain (activin A); assay: INHBA (activin A) binders on microarrays, primary screen, biochemical, small-molecule microarray, 635 nm fluorescence scan (AID 1107); settings: small-molecule microarray binding, higher = more signal;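 also: mouse activin A protein probed at 4.33 µg/mL on printed slides; score merges bound-protein fluorescence near 667 nm with spot signal-to-noise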

## COCCOC(=O)N1C(=O)[C@@]2(c3cc(C#CCNC(N)=O)ccc31)[C@H](c1ccc(O)cc1)N1[C@H](c3ccccc3)[C@H](c3ccccc3)OC(=O)[C@H]1[C@@H]2C(=O)NC[C@H](O)c1ccccc1
[1]
  composite z-score: 1.55
[2]
  z-score: 0.71 (inactive)
[3]
  z-score: 1.2 (inactive)
[4]
  z-score: 0.611 (inactive)
[5]
  composite z-score: 1.62
[6]
  z-score: -0.675 (inactive)
[7]
  composite z-score: 0.434
[8]
  composite z-score: 0.664
[9]
  composite z-score: 1.06
[10]
  composite z-score: 0.0586
[11]
  composite z-score: 0.193
[12]
  composite z-score: 0.614
[13]
  composite z-score: 0.689
[14]
  z-score: 0.716 (inactive)
[15]
  composite z-score: 1.05
[16]
  composite z-score: 0.727
[17]
  composite z-score: 0.222
[18]
  composite z-score: 1.34
[19]
  composite z-score: 1.52
[20]
  composite z-score: 0.342

## CO[C@H]1O[C@H](CO)[C@@H](OC(=O)Nc2ccc3c(c2)OCO3)[C@H](OC(=O)Nc2ccccc2)[C@H]1OC(=O)Nc1ccccc1
[1]
  composite z-score: 1.54
[2]
  z-score: 1.67 (inactive)
[3]
  z-score: 0.383 (inactive)
[4]
  z-score: 1.76 (inactive)
[5]
  composite z-score: 3.4
[6]
  z-score: -0.703 (inactive)
[7]
  composite z-score: -0.0702
[8]
  composite z-score: 0.704
[9]
  composite z-score: 1.15
[10]
  composite z-score: -0.0354
[11]
  composite z-score: 1.48
[12]
  composite z-score: 0.132
[13]
  composite z-score: 0.398
[14]
  z-score: 1.89 (inactive)
[15]
  composite z-score: 0.892
[16]
  composite z-score: 1.29
[17]
  composite z-score: -0.0701
[18]
  composite z-score: 0.848
[19]
  composite z-score: 0.295
[20]
  composite z-score: 0.395

## C=CC[C@@]1(C(=O)O)N=C(c2ccc(OCCCO)cc2)O[C@@H]1c1ccccc1N=[N+]=[N-]
[1]
  composite z-score: 1.23
[2]
  z-score: 0.0908 (inactive)
[3]
  z-score: -0.594 (inactive)
[4]
  z-score: -1.46 (inactive)
[5]
  composite z-score: 3.24
[6]
  z-score: 0.0672 (inactive)
[7]
  composite z-score: 0.23
[8]
  composite z-score: -0.203
[9]
  composite z-score: -0.231
[10]
  composite z-score: -0.0225
[11]
  composite z-score: 1.48
[12]
  composite z-score: 1.08
[13]
  composite z-score: 1.2
[14]
  z-score: 0.0828 (inactive)
[15]
  composite z-score: 0.291
[16]
  composite z-score: 0.658
[17]
  composite z-score: -0.107
[18]
  composite z-score: 0.316
[19]
  composite z-score: -0.227
[20]
  composite z-score: 1.46

## O=C/C=C/c1ccc(Cl)cc1
[1]
  composite z-score: -1.24
[2]
  z-score: -10.4 (active)
[3]
  z-score: -20.1 (active)
[4]
  z-score: -2.49 (inactive)
[5]
  composite z-score: -1.2
[6]
  z-score: -0.767 (inactive)
[7]
  composite z-score: -0.134
[8]
  composite z-score: -0.968
[9]
  composite z-score: -1.09
[10]
  composite z-score: -0.113
[11]
  composite z-score: -0.34
[12]
  composite z-score: -0.235
[13]
  composite z-score: 0.0073
[14]
  z-score: -1.05 (inactive)
[15]
  composite z-score: -0.513
[16]
  composite z-score: -0.966
[17]
  composite z-score: -0.301
[18]
  composite z-score: 0.0697
[19]
  composite z-score: 0.0956
[20]
  composite z-score: 0.934

## CCOC(=O)C[C@H]1[C@H](OC(=O)c2ccc(-c3ccccc3)cc2)[C@@H](NC(=O)c2ccc(-c3ccccc3)cc2)c2cc(OCCCO)ccc2N1C(=O)Cc1ccc(OC)cc1
[1]
  composite z-score: -0.007
[2]
  z-score: -0.907 (inactive)
[3]
  z-score: 0.321 (inactive)
[4]
  z-score: 0.16 (inactive)
[5]
  composite z-score: 0.856
[6]
  z-score: -0.963 (inactive)
[7]
  composite z-score: -0.0196
[8]
  composite z-score: -0.31
[9]
  composite z-score: -0.166
[10]
  composite z-score: -0.0505
[11]
  composite z-score: -0.253
[12]
  composite z-score: -0.0067
[13]
  composite z-score: 0.45
[14]
  z-score: 0.101 (inactive)
[15]
  composite z-score: 0.256
[16]
  composite z-score: -0.194
[17]
  composite z-score: -0.0509
[18]
  composite z-score: -0.0478
[19]
  composite z-score: 0.0032
[20]
  composite z-score: 0.638

## COC(=O)[C@@]1(Cc2ccc(F)cc2)[C@H]2c3cc(C(=O)N4CCCC4)n(Cc4cccc5ccccc45)c3C[C@H]2CN1C(=O)c1ccccc1
[1]
  composite z-score: 0.187
[2]
  z-score: 0.0247 (inactive)
[3]
  z-score: 0.702 (inactive)
[4]
  z-score: 0.307 (inactive)
[5]
  composite z-score: 3.85
[6]
  z-score: -1.48 (inactive)
[7]
  composite z-score: 0.698
[8]
  composite z-score: -0.275
[9]
  composite z-score: 0.941
[10]
  composite z-score: 0.245
[11]
  composite z-score: 1.53
[12]
  composite z-score: 0.479
[13]
  composite z-score: 0.854
[14]
  z-score: -2.29 (inactive)
[15]
  composite z-score: 0.427
[16]
  composite z-score: -0.423
[17]
  composite z-score: 0.329
[18]
  composite z-score: 0.286
[19]
  composite z-score: -0.538
[20]
  composite z-score: 0.644

## [N-]=[N+]=NCc1ccccc1[C@@H]1OC(c2ccc(OCCCO)cc2)=N[C@]1(Cc1ccccc1N=[N+]=[N-])C(=O)NCc1ccccc1
[1]
  composite z-score: 1.55
[2]
  z-score: 1.1 (inactive)
[3]
  z-score: 1.44 (inactive)
[4]
  z-score: 8.41 (active)
[5]
  composite z-score: 2.45
[6]
  z-score: -0.911 (inactive)
[7]
  composite z-score: 0.139
[8]
  composite z-score: 0.646
[9]
  composite z-score: 1.13
[10]
  composite z-score: 0.123
[11]
  composite z-score: 0.919
[12]
  composite z-score: 0.0108
[13]
  composite z-score: 0.316
[14]
  z-score: -0.856 (inactive)
[15]
  composite z-score: 0.691
[16]
  composite z-score: 1.25
[17]
  composite z-score: 0.351
[18]
  composite z-score: 0.667
[19]
  composite z-score: 0.0688
[20]
  composite z-score: 1.28

## COCCOC(=O)N1C(=O)[C@@]2(c3cc(C#CC4(O)CCCCCC4)ccc31)[C@H](C(=O)N1CCCCCCC1)[C@H]1C(=O)O[C@H](c3ccccc3)[C@H](c3ccccc3)N1[C@@H]2c1ccccc1OCCO
[1]
  composite z-score: 1.48
[2]
  z-score: 1.41 (inactive)
[3]
  z-score: -1.07 (inactive)
[4]
  z-score: 3.73 (inactive)
[5]
  composite z-score: 3.22
[6]
  z-score: 0.431 (inactive)
[7]
  composite z-score: 0.911
[8]
  composite z-score: 1.55
[9]
  composite z-score: 1.05
[10]
  composite z-score: 0.495
[11]
  composite z-score: 1.6
[12]
  composite z-score: 1.56
[13]
  composite z-score: 1.44
[14]
  z-score: 0.0811 (inactive)
[15]
  composite z-score: 0.933
[16]
  composite z-score: 1.32
[17]
  composite z-score: 0.75
[18]
  composite z-score: 1.46
[19]
  composite z-score: 1.18
[20]
  composite z-score: 1.63

## CN1C(=O)C2C=CC(C(O)c3ccccn3)N(Nc3ccccc3)C2C1=O (stereo not given)
[1]
  composite z-score: 0.949
[2]
  z-score: 0.826 (inactive)
[3]
  z-score: 0.632 (inactive)
[4]
  z-score: 1.23 (inactive)
[5]
  composite z-score: 0.68
[6]
  z-score: -0.324 (inactive)
[7]
  composite z-score: 0.0524
[8]
  composite z-score: 0.021
[9]
  composite z-score: 0.186
[10]
  composite z-score: -0.0746
[11]
  composite z-score: 0.427
[12]
  composite z-score: 0.257
[13]
  composite z-score: 0.276
[14]
  z-score: 0.782 (inactive)
[15]
  composite z-score: 0.3
[16]
  composite z-score: 0.422
[17]
  composite z-score: 0.389
[18]
  composite z-score: 0.157
[19]
  composite z-score: -0.0961
[20]
  composite z-score: 1.05
